# CYP2C9 activ: activators of human CYP2C9 | P11712 | recombinant CYP2C9, luciferin-H conversion, luminescence; stronger effect = higher value; factor 1 = untreated enzyme, 0 = blocked | activation factor at 5 µM | hit rate 1.4% among 96,000;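 active = activation factor of 2 or more for CYP2C9 at a 5 µM dose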;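 note: 0 = sulfaphenazole-blocked wells and 1 = vehicle-only wells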
# Target sequence (P11712 whole entry, looked up): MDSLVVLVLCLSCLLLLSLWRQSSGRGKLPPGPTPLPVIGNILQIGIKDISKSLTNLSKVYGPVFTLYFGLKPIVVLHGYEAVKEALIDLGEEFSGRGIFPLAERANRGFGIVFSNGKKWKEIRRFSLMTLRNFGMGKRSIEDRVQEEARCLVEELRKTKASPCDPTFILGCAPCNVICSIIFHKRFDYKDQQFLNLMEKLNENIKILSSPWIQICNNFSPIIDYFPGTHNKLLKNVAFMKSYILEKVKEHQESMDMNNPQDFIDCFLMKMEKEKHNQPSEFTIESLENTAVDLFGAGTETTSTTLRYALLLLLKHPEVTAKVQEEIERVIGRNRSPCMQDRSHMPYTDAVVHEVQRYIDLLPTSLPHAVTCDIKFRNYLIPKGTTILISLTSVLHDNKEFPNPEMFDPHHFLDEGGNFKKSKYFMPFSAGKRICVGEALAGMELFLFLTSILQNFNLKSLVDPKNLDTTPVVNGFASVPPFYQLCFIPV
# CYP2C9 inh: blocks human cytochrome P450 2C9; P11712; CYP2C9 Supersomes, luciferin-H conversion, luminescence; inhibition, % at 5 µM; hit rate 20% among 96,000; AID 777;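 active = blocking of liver enzyme CYP2C9 beyond about 50% at 5 µM, limit read from the data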
# CYP2C19 act: increases human CYP2C19 enzyme activity | P33261 | recombinant CYP2C19, luciferin-H EGE luminescence; stronger effect = higher value; 0 = fully inhibited enzyme, 1 = untreated enzyme | activation factor at 5 µM | 96,000 tested, under 10 active | AID 1025;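 active = activation factor of at least 2 at 5 µM in the primary screen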;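 note: 0 = wells with 2.5 mM tranylcypromine and 1 = vehicle-only wells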
# sEH act: soluble epoxide hydrolase (human) activation; P34913; purified human sEH enzymatic activity, activator screen; activation, % at 2 µM; hit rate 0.04% among 91,000; AID 717; in the data active = activation above about 37%
# sEH inh: inhibitors of human soluble epoxide hydrolase | hit rate 0.34% among 91,000 | P34913 | recombinant human sEH enzymatic activity assay | inhibition, % at 2 µM | AID 707; in the data active = inhibition above about 80%
# CYP2C19 inhib: blocks human cytochrome P450 2C19. P33261. CYP2C19 Supersomes, luciferin-H EGE luminescence, 30 min. inhibition, % at 5 µM. hit rate 21% among 96,000. AID 778;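 active = CYP2C19 inhibition above a set limit at 5 µM in the primary screen, cut at about 50% in these data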;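 note: plate controls were negative control wells for no effect and 2.5 mM tranylcypromine positive control for full effect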
# An asterisk follows results filed as active; . = no result shown. Shown are actives, neighbours in structure and some others; about 27% of the full set was active somewhere.
SMILES,CYP2C9 activ,CYP2C9 inh,CYP2C19 act,sEH act,sEH inh,CYP2C19 inhib
COc1ccc(OCC(O)CN2C(=O)c3ccccc3S2(=O)=O)cc1 (stereo not given),0.5,49,0.1,17,-17,92*
Cc1nn2c(NCC(C)C)c3c(nc2c1-c1ccccc1)CCC3,0.8,17,0.9,-1,1,6
CCOc1cc(N(CC)CC)ccc1/C=C(/C#N)c1nc2ccccc2[nH]1,0.2,77*,0.4,-4,7,56*
COC(=O)Cc1c(O)ccn(Cc2ccc(F)cc2)c1=O,1.1,-13,1,-12,12,-3
COC(=O)c1ccc(NC(=O)Nc2ccc(F)cc2)cc1,0.4,60*,0.5,.,.,48
CN(Cc1cccc(F)c1)C(=O)c1ccc(S(=O)(=O)C(F)F)cc1,1.1,-10,0.4,-2,0,59*
Cn1c(=O)n(CCN2CCOCC2)c(=O)c2c1nc1n2CCCN1c1ccccc1,0.8,24,0.9,.,.,11
Oc1c(C=NCc2ccncc2)sc2ccccc12,0.6,44,0.1,-26,28,92*
O=C(NCCC1=CCCCC1)c1ccc(Cl)c(S(=O)(=O)Nc2ccccc2)c1,0.3,69*,0.6,-76,76,40
COc1cc(CN(C)CC(=O)c2[nH]c(C)c(C(C)=O)c2C)ccc1OC(F)F,0.3,70*,0.3,8,-6,73*
COc1ccc(CCNC(=O)c2cc(C(C)C)on2)cc1OC,0.9,6,0.6,.,.,35
CC(C)c1nc2sc3c(SCC(=O)NCc4ccco4)ncnc3c2c2c1CCC2,0.3,70*,0.4,.,.,59*
CCOC(=O)C(C)n1ncn2cccc2c1=O (stereo not given),1.1,-7,1.1,-2,2,-9
COc1ccc(CNc2ccc3cn[nH]c3c2)c(OC)c1OC,0.1,86*,0,2,-4,98*
O=C(O)Cn1c(SCCOc2ccccc2F)nc2ccccc21,0.3,70*,0.9,-11,11,8
CCCC(=O)NCCCc1nc2ccccc2n1CC,1.7,-71,1,0,3,-2
CCOC(=O)c1cnc2ccc(Cl)cc2c1NCCN(C)C,.,.,.,-3,6,.
CC(=O)c1c(C)[nH]c(C(=O)OC2CCCCC2=O)c1C (stereo not given),0.8,18,0.7,5,-7,26
Cc1nn(Cc2cccc(C(=O)NC34CC5CC(CC(C5)C3)C4)c2)c(C)c1Br,.,.,.,-11,15,.
CC12CNCC(C)(CN(C(c3ccccc3)c3ccccc3)C1)C2,.,.,.,20,-20,.
CCOc1ccc(NC(=O)CSc2nc3cccnc3n2CC)cc1,0.9,9,0.6,-21,20,45
Cc1cc(OCC(=O)c2ccc(F)cc2)ccc1N1C(=O)CCC1=O,1,-4,0.9,12,-12,15
Cc1ccccc1-c1nnc(-c2ccc(Cl)cc2)o1,0.9,9,0.9,0,0,15
CCCCCCC(=O)Nc1cc2c(C)cc(=O)oc2cc1C,2.5*,-155,0.6,5,-2,41
CCOC(=O)C1=C(C)NC(=O)NC1c1c(OCC(=O)N2CCCCC2)ccc2ccccc12 (stereo not given),0.2,83*,0.2,-8,9,76*
SMILES,CYP2C9 activ,CYP2C9 inh,CYP2C19 act,sEH act,sEH inh,CYP2C19 inhib
Fc1ccc(-c2cnc[nH]2)cc1,0.2,76*,0.5,-3,5,55*
CCOc1ccc2oc(-c3ccccc3)c(C(=O)O)c2c1,1.1,-12,1.1,-1,1,-10
CCN(CC)C(=O)CSc1nnc(COc2ccccc2)n1CC,0.9,14,0.7,-6,8,28
CCOC(=O)C1=C(C)Nc2ccccc2N=C1NC(=O)c1cccc(S(=O)(=O)NCc2ccccc2)c1,0.7,33,1.1,16,-13,-7
CC(C)NC(=O)C(=O)NCCc1ccc(Cl)cc1,1,2,0.1,-4,5,92*
CC(C)CNC(=O)c1ccccc1Oc1ccccc1,0.6,40,0.2,6,-7,75*
O=S(=O)(Nc1ccc(-c2nc3cccnc3s2)cc1)c1ccc(Cl)s1,0,100*,1,9,-11,-4
COC(=O)CCN(C(=O)c1ccc(OC(C)=O)cc1)c1ccccn1,1.1,-13,1.2,3,-4,-16
O=C(Nc1ccon1)c1cccc(S(=O)(=O)N2CCCCCC2)c1,0.4,65*,0.1,23,-24,93*

# Compound activity deposited in PubChem BioAssay by several laboratories.
